Records with an inconclusive call do not appear. The source made the active and inactive calls. Calls come from the whole dose curve; as a rule, active = well fitted cell-killing curve with a large enough effect; inconclusive = small, poorly fitted or top-dose-only effect, or effect the other way; inactive = flat fitted curve, though single readings scatter.
What was measured:
Experiment in all cases: Primary qHTS to identify gynecologic anti-cancer compounds using libraries of approved drugs and bioactive compounds (AID 1345084); note: nearly all actives have a fitted effect of over 55% in size
Conditions in all cases: Gynecologic cancer cell panel viability, ATPlite luminescence, 48 h; series mostly up to 57.5 µM
OV90 = tested on: OV90
How it was run: (§1)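 48 h compound exposure at 37 C, 5% CO2; five-point qHTS. ATPlite luminescence readout of cell ATP.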

PA-1 = tested on: PA-1
How it was run: as §1

Tov-21-G = tested on: Tov-21-G
How it was run: as §1

Tov112D = tested on: Tov112D
How it was run: as §1
% is set by controls: 0 for no effect and ±100 for the full control effect.

OCC(O)C(c1c[nH]c2ccccc12)c1c[nH]c2ccccc12 (centres undefined)
inactive: Potency (OV90) | Potency (PA-1) | Potency (Tov-21-G) | Potency (Tov112D)

CCC12CCCN3CCc4c(n(c5ccccc45)C(O)C1)C32 (centres undefined)
inactive: Potency (OV90) | Potency (PA-1) | Potency (Tov-21-G) | Potency (Tov112D)

NC(=O)C(O[C@@H]1O[C@H](CO[C@@H]2O[C@H](CO)[C@@H](O)[C@H](O)[C@H]2O)[C@@H](O)[C@H](O)[C@H]1O)c1ccccc1 (some centres undefined)
inactive: Potency (OV90) | Potency (PA-1) | Potency (Tov-21-G) | Potency (Tov112D)

CC1=CC2=C(C)C(=O)C(C)(O)C(O)C2CO1 (centres undefined)
inactive: Potency (OV90) | Potency (PA-1) | Potency (Tov-21-G) | Potency (Tov112D)

CCOC(=O)COc1ccc2c(c1)C[C@@H](NC[C@H](O)c1cccc(Cl)c1)CC2
inactive: Potency (OV90) | Potency (PA-1) | Potency (Tov-21-G) | Potency (Tov112D)

Cc1cc(C(=O)N2Cc3cnn(C)c3Nc3ccccc32)ccc1CNC(=O)N1CCN(Cc2cc(O)cc(O)c2)CC1
inactive: Potency (OV90) | Potency (PA-1) | Potency (Tov-21-G) | Potency (Tov112D)

COc1cc(C(=O)OC[C@H]2O[C@@H](OC(C)(C)C(=O)O)[C@H](O)[C@@H](O)[C@@H]2O)cc(OC)c1O
inactive: Potency (OV90) | Potency (PA-1) | Potency (Tov-21-G) | Potency (Tov112D)

CC(CCc1ccc(O)cc1)O[C@@H]1O[C@H](CO[C@@H]2OC(CO)[C@H](O)[C@H]2O)[C@@H](O)[C@H](O)[C@H]1O (some centres undefined)
inactive: Potency (OV90) | Potency (PA-1) | Potency (Tov-21-G) | Potency (Tov112D)

CC(C)(O)C1CC=C(C(=O)OC[C@H]2O[C@@H](Oc3cc(C(=O)O)cc(O)c3O)[C@H](O)[C@@H](O)[C@@H]2O)CC1 (some centres undefined)
inactive: Potency (OV90) | Potency (PA-1) | Potency (Tov-21-G) | Potency (Tov112D)

COc1cc(C2CC(=O)Nc3c2cc(Br)c2ccccc32)cc(OC)c1OC (centres undefined)
inactive: Potency (OV90) | Potency (PA-1) | Potency (Tov-21-G) | Potency (Tov112D)

CCc1nn(CCO)c(CC)c1Oc1cc(C#N)cc(C#N)c1
inactive: Potency (OV90) | Potency (PA-1) | Potency (Tov-21-G) | Potency (Tov112D)

COc1cc(C[C@@]2(O)CO[C@@H](c3ccc(O[C@@H]4O[C@H](CO)[C@@H](O)[C@H](O)[C@H]4O)c(OC)c3)[C@H]2CO)ccc1O
inactive: Potency (OV90) | Potency (PA-1) | Potency (Tov-21-G) | Potency (Tov112D)

CC(C)c1ccc2c(c1)C(O)CC1C(C)(CO)CCCC21C (centres undefined)
inactive: Potency (OV90) | Potency (PA-1) | Potency (Tov-21-G) | Potency (Tov112D)

CC(C)c1ccc2c(c1)[C@H](O)CC1[C@@](C)(C(=O)O)CCC[C@]21C (some centres undefined)
inactive: Potency (OV90) | Potency (PA-1) | Potency (Tov-21-G) | Potency (Tov112D)

CC1CCC23COC(=O)C2=CC(O)CC3C1(C)CCc1ccoc1 (centres undefined)
inactive: Potency (OV90) | Potency (PA-1) | Potency (Tov-21-G) | Potency (Tov112D)

C[C@]1(C2CCCC2)Cc2cc(OCC(=O)O)c(Cl)c(Cl)c2C1=O
inactive: Potency (OV90) | Potency (PA-1) | Potency (Tov-21-G) | Potency (Tov112D)

C=C1C(O)CCC2(C)CC3(OC)OC(=O)C(C)=C3CC12 (centres undefined)
inactive: Potency (OV90) | Potency (PA-1) | Potency (Tov-21-G) | Potency (Tov112D)

C/C(CO)=C1/CCC23COC(C2)C(O)(C(=O)O)CCC13 (centres undefined)
inactive: Potency (OV90) | Potency (PA-1) | Potency (Tov-21-G) | Potency (Tov112D)

CC1(C)CC[C@]2(C(=O)OC3OC(CO)C(O)C(O)C3O)CC[C@]3(C)C(=CCC4[C@@]5(C)C[C@@H](O)[C@H](OC6OC(C(=O)O)C(O)C(O)C6O)C(C)(C)C5CC[C@]43C)[C@@H]2C1 (some centres undefined)
inactive: activity change, negative = cytotoxicity (OV90) 1.98% [at 11.6 µM] | activity change, negative = cytotoxicity (PA-1) 4.09% [at 11.6 µM] | activity change, negative = cytotoxicity (Tov-21-G) 3.24% [at 11.6 µM] | activity change, negative = cytotoxicity (Tov112D) 0.489% [at 11.6 µM]

CC1(C)CC[C@]2(C(=O)O[C@@H]3O[C@H](CO[C@@H]4O[C@H](CO)[C@@H](O)[C@H](O)[C@H]4O)[C@@H](O)[C@H](O[C@@H]4O[C@H](CO)[C@@H](O)[C@H](O)[C@H]4O)[C@H]3O)[C@H](O)C[C@]3(C)C(=CCC4[C@@]5(C)CC[C@H](O[C@@H]6OC[C@@H](O)[C@H](O)[C@H]6O)[C@@](C)(C(=O)O)C5CC[C@]43C)[C@@H]2C1 (some centres undefined)
inactive: activity change, negative = cytotoxicity (OV90) 6.96% [at 11.6 µM] | activity change, negative = cytotoxicity (PA-1) 0.131% [at 11.6 µM] | activity change, negative = cytotoxicity (Tov-21-G) 3.95% [at 11.6 µM] | activity change, negative = cytotoxicity (Tov112D) -6.08% [at 11.6 µM]

COc1ccccc1N1CCN(CCCCNC(=O)c2ccc(-c3cscn3)cc2)CC1
inactive: Potency (OV90) | Potency (PA-1) | Potency (Tov-21-G) | Potency (Tov112D)
